In PubChem BioAssay AID463173 (ICCB-Longwood Screening Facility, Harvard Medical School, 2010):
About 1,700 (3.3%) of roughly 52,000 compounds were called active. The list comes from a sample in which actives are over-represented; it also holds similar structures and randomly drawn compounds. A number with no mark means an inactive call. Cut-off read from the data, not from the text of the source: active = survival mostly below about 52% (no sharp cut-off); inactive = mostly above about 56%.

test system: Wild type; assay: growth inhibition of S. aureus wild type versus tarO mutant, primary screen, teichoic acid synthesis inhibitors, RN4220, OD600 (AID 463173); conditions: S. aureus RN4220 wild type/DeltatarO growth, OD600, 18 h, active compounds read low, screened at 18.75 µg/mL (by protocol)

SMILES	survival
CCc1nc(C)cn1S(=O)(=O)c1ccc(Cl)c(Cl)c1OC	77%
CC1=C(C(=O)NCc2cccc(F)c2)C2(CCCCCC2)OC1=O	65%
Cc1cccc(-c2nc(SCC(=O)Nc3cccc(C(F)(F)F)c3)n3[nH]c(=O)cc3n2)c1	-3% (active)
Cc1ccc(CNC(=O)Cc2c(C)c3cc4c(C)coc4cc3oc2=O)cc1	92%
COc1ccc(-c2nc3ccccc3o2)cc1NC(=O)c1ccc(-c2ccc(C)c(Cl)c2)o1	73%
COc1ccc(OC)c(S(=O)(=O)NCCc2csc(-c3cccc(F)c3)n2)c1	135%
Cc1cccc(C)c1Nc1c(-c2ccccn2)nc2c(C)cccn12	77%
COc1ccc(OC)c(CNC(=O)CN(c2ccc(C)cc2)S(=O)(=O)N(C)C)c1	80%
COc1ccc(S(=O)(=O)NCCc2csc3nc(-c4ccccc4)nn23)cc1OC	71%
COc1ccccc1C(=O)Nc1ccc2oc(-c3cccc(Cl)c3Cl)nc2c1	100%
C=CCn1c(=O)[nH]c(=O)n(CC=C)c1=O	111%
COc1cc(NC(=O)c2ccccc2)c(OC)cc1NC(=O)CN1CCCCC1	109%
O=C(Nc1ccccc1C(F)(F)F)c1cc(-c2ccc3c(c2)OCCO3)on1	113%
COc1ccc2c(c1)c1c(c(=O)n(-c3ccccc3C)c(=O)n1CC(N)=O)n2C	82%
C=Cc1ccc(CN2C(=O)N(c3ccc(CC)cc3)S(=O)(=O)c3ccccc32)cc1	1% (active)
CCn1c(COc2ccc(Cl)cc2Cl)nc2ccccc21	78%
c1ccc(CNc2nc3ccccc3c3nc(-c4ccccc4)nn23)cc1	67%
Cc1cccc(NC(=O)N2CCN(C(=O)c3nsc4ccccc34)CC2)c1C	72%
CN1CCN(c2ncc3c(n2)CCN(Cc2cc(Br)cs2)C3)CC1	129%
Cc1ccc(NC(=O)CN2CCCN(Cc3cc(C)ccc3C)S2(=O)=O)c(Cl)c1	55%
Cc1cc(NC(=O)C(C)(C)Oc2ccc(Cl)cc2)cc(-c2nc3ncccc3o2)c1O	92%
Cc1ccc(CN2CCC(CNC(=O)Nc3ccc(Cl)cc3)C2)cc1 (stereo not given)	53%
CCCSc1ncc(Cl)c(C(=O)Nc2scc(-c3ccc(C)cc3)c2C(=O)OCC)n1	87%
O=C(O)c1ccc(Cn2cnc3cccnc32)cc1	55%

SMILES	survival
CCOc1c(Cl)cc(CNc2ccc3[nH]c(=O)[nH]c3c2)cc1OC	88%
Cc1cccc(NC(=O)c2ccc3c(c2)CCN3S(=O)(=O)c2ccccc2)c1C	84%
CCOC(=O)c1cc(-c2ccccc2)n(-c2cccc(C(=O)Nc3cccc(F)c3)c2)c1C	131%
Cc1ccc2c(c1)N(C(=O)N1CCC(C(=O)Nc3cccc(F)c3)CC1)CCO2	70%
COc1cccc(-c2csc(-c3c(N)c(C(=O)c4ccccc4)n4ccccc34)n2)c1	72%
N=c1nc(N)nc2n1NC(c1ccc(F)cc1)=CS2	108%
Cc1cccc(Cn2nnc3c(=O)[nH]c(C4CCCN(C(=O)c5ccc(C(C)(C)C)cc5)C4)nc32)c1 (stereo not given)	23%
Cc1ccc(NC(=O)CN2CCSc3ccc(S(=O)(=O)N4CCCC4)cc32)cc1	98%
Cc1cccc(C)c1NC(=O)CSc1ncc2c(n1)-c1ccc(Cl)cc1N(Cc1ccccc1)S2(=O)=O	-2% (active)
Cc1ccccc1Cn1c(=O)n(Cc2ccc(Cl)cc2)c(=O)c2cccnc21	82%
CCCS(=O)(=O)NCCc1sc2nc(-c3ccc(Cl)cc3)nn2c1C	81%
O=C(O)CCC(=O)N1CCc2cc(S(=O)(=O)NCc3ccc(F)cc3)ccc21	85%
O=C(c1ccc2c(c1)OCCO2)N(Cc1cccnc1)c1nc2c(Cl)cccc2s1	128%
Cc1ccc(C2CCN(C(=O)Nc3ccc(Cl)cc3)C2)cc1 (stereo not given)	71%
COc1ccc(Nc2ncnc3c2nc2n3CCCC2)cc1Cl	59%
COCCn1c(SCC(=O)Nc2sc(C)c(C)c2C#N)nnc1C(C)C	103%
Cn1cnnc1SCC(=O)Nc1ccc(C#N)cc1	71%
CCOC(=O)c1cccc(NC(=O)NCc2cccn2Cc2ccccc2)c1	123%
Cc1ccc(S(=O)(=O)C(CNC(=O)c2ccc(F)c(F)c2)c2ccco2)cc1 (stereo not given)	-6% (active)
Cc1ccc2nc(Cl)c3cc(C(=O)NC4CCCCCC4)sc3c2c1	119%
CCN(C(=O)c1cn(-c2ccc(OC)cc2)c(=O)c2ccccc12)c1cccc(Cl)c1	119%
COc1cc(OC)cc(-c2nc(-c3cccc(C)c3)no2)c1	-15% (active)
CSc1ccccc1NC(=O)C1=CC(c2ccc3c(c2)OCO3)=NS(=O)(=O)N1C	87%
COc1ccc(N2CC(NC(=O)c3ccc(OC(C)C)cc3)CC2=O)cc1 (stereo not given)	-2% (active)

SMILES	survival
COc1ccc2c(c1)CCc1c(C(=O)Nc3c(C)nn(Cc4ccccc4)c3C)noc1-2	92%
COc1ccccc1CNc1ccc(-c2nc(-c3ccccn3)no2)cc1[N+](=O)[O-]	77%
COc1cccc(-c2ccnc3c(-c4ccc(F)cc4)c(C)nn23)c1	99%
Cc1c(C(=O)N2CCC(C)CC2)c(S(=O)(=O)Nc2cccc(C(F)(F)F)c2)c(C)n1C	78%
CC1CCN(CC2CCN(C(=O)NCc3ccc(F)cc3)CC2)CC1	78%
Cc1ccc(-c2nc(S(=O)(=O)c3ccc(C)cc3)c(N3CCCCC3)o2)cc1	0% (active)
COc1ccc(OCC(=O)NC2CC(=O)N(c3cccc(OC)c3)C2)cc1 (stereo not given)	-3% (active)
CCN(CC)C(=O)c1sc(NC(C)=O)c(C(=O)OC)c1C	108%
CCc1nc(Nc2ccc(F)c(Cl)c2)c2c3c(sc2n1)CCCC3	-1% (active)
Oc1cccc(Nc2nc(-c3ccccc3)nc3ccccc23)c1	19%
O=C(CCC(=O)N1CC2CCCN2c2ccccc21)NCc1ccc(F)cc1 (stereo not given)	-2% (active)
CN(C)c1ccc(C(CNS(=O)(=O)c2ccc(F)cc2)N2CCOCC2)cc1 (stereo not given)	83%
CCCNC(=O)CSc1nc(-c2ccccc2)cc(C(F)(F)F)n1	112%
COc1ccc(Cl)cc1N=C1NC(=O)CC(C(=O)Nc2ccccc2C(F)(F)F)S1 (stereo not given)	71%
O=C(CCC(=O)N1CC2CCCN2c2ccccc21)NCc1cccc(Cl)c1 (stereo not given)	10% (active)
Cc1cc(C)cc(NC(=O)Cn2c(-c3cncs3)nc3ccccc32)c1	63%
COc1ccc(C2C=C(c3ccccc3)Nc3nc(NS(=O)(=O)c4ccc(Cl)cc4)nn32)cc1 (stereo not given)	0% (active)
CCCCC(=O)OCc1cc(=O)n2nc(C3CC3)sc2n1	135%
CN(C)CCNC(=O)c1ccc(Cn2c(=O)c3cccn3c3cccnc32)cc1	89%
CCCN1CCN(C(=O)Cn2c(-c3cccs3)cc3cc(F)ccc32)CC1	85%
Cc1c(CC(=O)NCCc2ccccc2)c(=O)oc2c(C)c3occ(C(C)(C)C)c3cc12	84%
Cc1ccc(C)c(NC(=O)NCc2ccc3c(c2)CCN3C(=O)c2ccccc2)c1	66%
CC(=O)N1c2ccccc2N(C)C(=O)C1(C)C	105%
Cc1ccccc1CSc1nc2cc(C(=O)NC3CCCC3)ccc2c(=O)n1Cc1ccccc1	94%

SMILES	survival
CCn1ccc2c(OCC(=O)Nc3ccc(OC)cc3OC)cccc2c1=O	-3% (active)
Cc1ccc(CCNC(=O)CSCc2nc(-c3ccc(C)cc3)oc2C)cc1	27%
Cc1nc2sc(C(=O)Nc3ccc(F)cc3)c(N)c2c(-c2ccc(Br)cc2)c1C(=O)Nc1ccc(Cl)cc1	88%
Cc1coc2c(C)c3oc(=O)c(CCC(=O)NCCc4ccccc4)c(C)c3cc12	84%
Cc1c(C(=O)O)oc2c1-c1nn(Cc3ccc(Cl)cc3)cc1CC2	77%
CCOc1ccccc1C(=O)Nc1cccc2ccc(C)nc12	49%
CCCN1CCN(CCCNC(=O)c2ccc3c(c2)sc2nc(-c4ccc(OCC)cc4)cn23)CC1	36%
CC(C)Cn1c(N2CCN(C(=O)Nc3ccc(Cl)cc3)CC2)nc2ccccc21	99%
CCOc1ccc(NC(=O)c2c(NC(=O)Cc3ccccc3)sc3c2CCCC3)cc1	69%
CC(C)c1ccc(NC(c2nnc(-c3ccccc3)o2)c2ccc(F)cc2Cl)cc1 (stereo not given)	69%
Cn1cnc2c(=O)oc3ccc(S(=O)(=O)N4CCN(c5cccc(Cl)c5)CC4)cc3c21	-6% (active)
Cc1ccc(NC(=O)C(=O)NCC(c2cccnc2)N2CCN(Cc3ccccc3)CC2)cc1 (stereo not given)	85%
COc1cc(C2N=C(N)Nc3nc4ccccc4n32)ccc1OCCC(C)C (stereo not given)	85%
COc1ccccc1CNC(=O)C1CCCN(S(=O)(=O)c2ccc3c(c2)oc(=O)n3C)C1 (stereo not given)	92%
CCOc1ccc(CCNC(=O)c2cnc3c(-c4ccccc4)c(C)nn3c2C)cc1OCC	-3% (active)
CC(=O)N1CCC2(CC1)OC(=O)C(C)=C2C(=O)NCc1ccccc1Cl	70%
Cc1cccc(N(C)S(=O)(=O)c2cc3c(cc2Cl)NC(=O)CO3)c1	75%
O=C(Cn1nc(-c2ccc(Cl)cc2)c2ccccc2c1=O)Nc1cccc(C(F)(F)F)c1	71%
COC(=O)c1sc2nc(C)cc(C)c2c1N	103%
Cc1nn(C(=O)c2ccc(Br)cc2)c(C)c1S(=O)(=O)N1CCOCC1	71%
CC(=O)c1cccc(NC(=O)[C@H](Cc2ccccc2)N2Cc3ccccc3C2=O)c1	81%
Cc1cccc(-n2c(=O)c3c4c(sc3n3cnnc23)CCCC4)c1	72%
CCOC(=O)c1c(Nc2ccc(C)c(C)c2)nnc(-c2ccccc2)c1-c1ccccc1	0% (active)
